Laboratory results reported in PubChem BioAssay AID1159580 (chemical genetic matrix, 2015).
Hit rate of the full screen: of about 5,500 compounds, about 2,000 (36%) were called active. About 18% were inconclusive and are not listed. The list shows a part of the results. Unmarked numbers belong to inactive results. Cut-off read from the data, not from the text of the source: active = normalized growth mostly below about 0.91 (no sharp cut-off); inconclusive = no clear call, values can overlap the other calls; inactive = mostly above about 0.92.

Test: chemical genetic growth profiling, strain panel (AID 1159580);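 note: tested at 20 µM; growth read once vehicle control cultures reached saturation at 30 °C; 1 = growth at the plate median or of vehicle wells; lower values mean less growth of the strain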
Details: S. cerevisiae deletion strains, growth OD

CC1(C)C=Cc2c(cc3occ(-c4ccc5c(c4)OCO5)c(=O)c3c2O)O1
normalized growth (locus YAL013W, strain DEP1, active compounds read low): 0.996 | normalized growth (locus YAL021C, strain ccr4, active compounds read low): 0.931 | normalized growth (locus YAL026C, strain drs2, active compounds read low): 0.995 | normalized growth (locus YAL030W, strain snc1, active compounds read low): 0.938 | normalized growth (locus YBL061C, strain skt5, active compounds read low): 0.839 (active) | normalized growth (locus YBR009C, strain hhf1, active compounds read low): 0.982 | normalized growth (locus YBR021W, strain FUR4, active compounds read low): 1 | normalized growth (locus YBR023C, strain chs3, active compounds read low): 0.884 (active) | normalized growth (locus YBR171W, strain sec66, active compounds read low): 0.998 | normalized growth (locus YBR229C, strain ROT2, active compounds read low): 1.01 | normalized growth (locus YBR231C, strain swc5, active compounds read low): 0.864 (active) | normalized growth (locus YBR279W, strain paf1, active compounds read low): 0.988 | normalized growth (locus YCL011C, strain gbp2, active compounds read low): 0.897 (active) | normalized growth (locus YCL016C, strain dcc1, active compounds read low): 0.994 | normalized growth (locus YCL029C, strain bik1, active compounds read low): 1 | normalized growth (locus YCL061C, strain MRC1, active compounds read low): 0.977 | normalized growth (locus YCL069W, strain vba3, active compounds read low): 0.971 | normalized growth (locus YCR088W, strain abp1, active compounds read low): 0.995 | normalized growth (locus YDL005C, strain med2, active compounds read low): 0.998 | normalized growth (locus YDL035C, strain GPR1, active compounds read low): 0.908 | normalized growth (locus YDL040C, strain nat1, active compounds read low): 0.991 | normalized growth (locus YDL074C, strain BRE1, active compounds read low): 1.01 | normalized growth (locus YDL101C, strain DUN1, active compounds read low): 1.01 | normalized growth (locus YDL134C, strain PPH21, active compounds read low): 0.923 | normalized growth (locus YDL185W, strain tfp1, active compounds read low): 1 | normalized growth (locus YDL192W, strain arf1, active compounds read low): 0.956 | normalized growth (locus YDR001C, strain nth1, active compounds read low): 0.998 | normalized growth (locus YDR069C, strain doa4, active compounds read low): 0.811 (active) | normalized growth (locus YDR101C, strain arx1, active compounds read low): 0.983 | normalized growth (locus YDR137W, strain rgp1, active compounds read low): 1.04 | normalized growth (locus YDR159W, strain sac3, active compounds read low): 1 | normalized growth (locus YDR162C, strain NBP2, active compounds read low): 0.976 | normalized growth (locus YDR195W, strain ref2): 1.01 | normalized growth (locus YDR297W, strain sur2, active compounds read low): 0.91 (active) | normalized growth (locus YDR318W, strain mcm21, active compounds read low): 0.97 | normalized growth (locus YDR334W, strain swr1, active compounds read low): 0.95 | normalized growth (locus YDR335W, strain msn5, active compounds read low): 0.978 | normalized growth (locus YDR388W, active compounds read low): 0.993 | normalized growth (locus YDR392W, strain spt3, active compounds read low): 0.873 | normalized growth (locus YDR502C, strain sam2, active compounds read low): 0.989 | normalized growth (locus YEL003W, strain gim4, active compounds read low): 0.932 | normalized growth (locus YEL037C, strain rad23, active compounds read low): 0.977 | normalized growth (locus YEL061C, strain CIN8 (second series), active compounds read low): 0.98 | normalized growth (locus YEL061C, strain CIN8, active compounds read low): 0.981 | normalized growth (locus YER015W, strain faa2, active compounds read low): 0.841 (active) | normalized growth (locus YER016W, strain bim1, active compounds read low): 0.988 | normalized growth (locus YER110C, active compounds read low): 1.04 | normalized growth (locus YER111C, strain swi4, active compounds read low): 0.98 | normalized growth (locus YER155C, strain BEM2 (second series), active compounds read low): 0.947 | normalized growth (locus YER155C, strain BEM2, active compounds read low): 1.02 | normalized growth (locus YER167W, strain BCK2, active compounds read low): 0.967 | normalized growth (locus YFR010W, strain ubp6, active compounds read low): 0.91 | normalized growth (locus YGL078C, strain dbp3, active compounds read low): 1.02 | normalized growth (locus YGL086W, strain mad1, active compounds read low): 0.922 (active) | normalized growth (locus YGL167C, strain pmr1, active compounds read low): 1.01 | normalized growth (locus YGL173C, strain kem1, active compounds read low): 0.817 (active) | normalized growth (locus YGL227W, strain vid30, active compounds read low): 1.01 | normalized growth (locus YGL240W, strain doc1, active compounds read low): 1.02 | normalized growth (locus YGL248W, strain PDE1, active compounds read low): 0.883 (active) | normalized growth (locus YGL253W, strain hxk2, active compounds read low): 0.894 (active) | normalized growth (locus YGR078C, strain PAC10, active compounds read low): 0.98 | normalized growth (locus YGR135W, strain pre9, active compounds read low): 0.964 | normalized growth (locus YGR252W, strain gcn5, active compounds read low): 1.02 | normalized growth (locus YHR013C, strain ard1, active compounds read low): 0.982 | normalized growth (locus YHR027C, strain rpn1, active compounds read low): 0.749 (active) | normalized growth (locus YHR030C, strain SLT2, active compounds read low): 0.945 | normalized growth (locus YHR079C, strain IRE1 (second series), active compounds read low): 1.02 | normalized growth (locus YHR094C, strain hxt1, active compounds read low): 1.03 | normalized growth (locus YHR129C, strain ARP1, active compounds read low): 0.94 | normalized growth (locus YHR142W, strain chs7, active compounds read low): 0.936 | normalized growth (locus YHR200W, strain rpn10, active compounds read low): 0.968 | normalized growth (locus YIL066C, strain RNR3, active compounds read low): 0.921 | normalized growth (locus YIL073C, strain SPO22, active compounds read low): 0.886 | normalized growth (locus YIL125W, strain kgd1, active compounds read low): 1.03 | normalized growth (locus YIR030C, strain dcg1, active compounds read low): 1.01 | normalized growth (locus YJL092W, strain hpr5, active compounds read low): 0.983 | normalized growth (locus YJL095W, strain BCK1 (second series), active compounds read low): 0.918 (active) | normalized growth (locus YJL095W, strain BCK1, active compounds read low): 0.927 | normalized growth (locus YJL115W, strain asf1, active compounds read low): 1.01 | normalized growth (locus YJL129C, strain trk1, active compounds read low): 1.01 | normalized growth (locus YJL134W, strain LCB3, active compounds read low): 0.998 | normalized growth (locus YJL154C, strain vps35, active compounds read low): 0.997
